Test results from PubChem BioAssay (NCATS).
Records with an inconclusive call do not appear. Where a call stands in place of a potency, no number is given. Active and inactive are the calls of the source. Unless noted, calls follow the shape of the dose curve; as a rule, active = well fitted curve in the direction sought with a large enough effect; inconclusive = small, poorly fitted or top-dose-only effect, or another doubt; inactive = no such curve, though single readings can be large; an effect the other way counts as inactive or inconclusive.

Experiments:
[1] = target: Rap guanine nucleotide exchange factor 4 (Homo sapiens) (UniProt Q8WZA2); assay: Confirmatory qHTS for antagonist of cAMP-regulated guanine nucleotide exchange factor 4 (EPAC2) (AID 1645885); also: nearly all actives have a fitted effect of over 25% in size
[2] = target: Rap guanine nucleotide exchange factor 3 (Homo sapiens) (UniProt O95398); assay: Counterscreen qHTS for antagonist of cAMP-regulated guanine nucleotide exchange factor 3 (EPAC1) (AID 1645888);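 also: fluorescence loss as bound BODIPY-GDP is released from Rap1B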
Summary of the method: (§1)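 Rap1B–BODIPY-GDP (250 nM) with 50 uM GDP; compounds pin-transferred to 9.74 nM–152 uM final (activator) or from 7.32 nM upwards (inhibitor). Fluorescence Ex/Em 480/540 nm read at 5 and 30 min, then after adding cAMP or buffer, at room temperature.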

[3] = target: Rap guanine nucleotide exchange factor 3 (Homo sapiens) (UniProt O95398); assay: Counterscreen qHTS for agonist of cAMP-regulated guanine nucleotide exchange factor 3 (EPAC1) (AID 1645889); also: nearly all actives have a fitted effect of over 40% in size; also: potency is read from the fitted curve at half-maximal effect
Summary of the method: as §1

[4] = Counterscreen for APE1 Inhibitors: Fluorescent Dye Displacement Validation Assay (AID 1707)
Summary of the method: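 Thiazole Orange displacement from dsDNA: 250 nM ThO with 50 nM TAMRA-labelled abasic-site (tetrahydrofuran) duplex in 50 mM Tris-HCl pH7.5, 50mM NaCl, 2 mM MgCl2, 0.01% Tween-20. Loss of endpoint fluorescence (ex 480 nm, em 540 nm) flags DNA binders.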

[5] = qHTS for differential inhibitors of proliferation of Plasmodium falciparum line 7G8 (AID 1815);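 also: potency is read from the fitted curve at half-maximal effect; parasite growth measured after three days of incubation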
[6] = qHTS for differential inhibitors of proliferation of Plasmodium falciparum line GB4 (AID 1816); conditions: Potency: Plasmodium falciparum GB4 proliferation inhibition;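 also: potency is read from the fitted curve at half-maximal effect; parasite growth measured after 72 h incubation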
[7] = qHTS for differential inhibitors of proliferation of Plasmodium falciparum line 3D7 (AID 1876); also: potency is read from the fitted curve at half-maximal effect
[8] = qHTS for differential inhibitors of proliferation of Plasmodium falciparum line D10 (AID 1877);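 also: potency is read from the fitted curve at half-maximal effect; parasites grown with compound for 72 h before DNA staining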
[9] = qHTS for differential inhibitors of proliferation of Plasmodium falciparum line Dd2 (AID 1882); conditions: Potency: Plasmodium falciparum Dd2 proliferation inhibition; also: potency is read from the fitted curve at half-maximal effect; nearly all actives have a fitted effect of over 65% in size
Summary of the method: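 Dd2-infected erythrocytes (0.3% parasitemia, 2.5% hematocrit final) incubated with compound 72 h at 37 C, 5% CO2; lysed with saponin/Triton buffer containing SYBR Green I, incubated overnight in the dark, then read by fluorescence (485/535 nm). Normalized to 0.29 uM artemisinin and DMSO.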

[10] = qHTS for differential inhibitors of proliferation of Plasmodium falciparum line W2 (AID 1883); conditions: Potency: Plasmodium falciparum W2 proliferation inhibition;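 also: potency is read from the fitted curve at half-maximal effect; parasites grown with compound for 72 h before lysis and staining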
[11] = qHTS for differential inhibitors of proliferation of Plasmodium falciparum line HB3 (AID 1886); conditions: Potency: Plasmodium falciparum HB3 proliferation inhibition;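 also: potency is read from the fitted curve at half-maximal effect; parasites grown with compound for 72 h before SYBR Green readout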
[12] = qHTS Assay for Modulators of Human Peripheral Myelin Protein 22 (PMP22) Expression/Activity (AID 1967; active = well fitted curve in the direction sought with a large enough effect in the signal ratio; the % refers to the signal ratio)
Summary of the method: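 MSC80 mouse Schwann cells stably carrying Pmp22 promoter–green click beetle luciferase plus EF-alpha–red luciferase control were dosed for 24h at 37 °C. Dual-colour luminescence was filter-overlap corrected; %Activity came from green/red ratio versus untreated cells.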

[13] = target: Ferritin light chain (Equus caballus) (UniProt P02791); assay: qHTS Validation Assay for Identification of Novel General Anesthetics (AID 2323)
Summary of the method: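 Competitive displacement of profluorescent 1-aminoanthracene (1-AMA, 50% saturated solution in PBS) from 10 uM horse-spleen apoferritin. Compounds incubated 10 min at room temperature; fluorescence read at 380 nm excitation/535 nm emission, normalized to free 1-AMA and complex, fitted with four-parameter Hill equation.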

[14] = target: ATP-dependent DNA helicase Q1 (Homo sapiens) (UniProt P46063); assay: qHTS Validation Assay for Inhibitors of RecQ-Like Dna Helicase 1 (RECQ1) (AID 2353)
Summary of the method: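 50 nM RECQ1T1 preincubated 15 min with compound in Tris pH 8.0 buffer with MgCl2, DTT, Tween-20 and 2.5 ug/ml poly(dI-dC); started with 200 nM TAMRA/BHQ-2 forked duplex and 2 mM ATP. Unwinding read as fluorescence (525/598 nm), two reads 2 h apart.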

[15] = target: RecQ-like DNA helicase BLM (Homo sapiens) (UniProt P54132); assay: qHTS Validation Assay for Inhibitors of Bloom's syndrome helicase (BLM) (AID 2364)
Summary of the method: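 50 nM BLM preincubated 15 min at room temperature with compound in pH 8.0 Tris buffer containing 2.5 ug/ml poly(dI-dC); started with 200 nM TAMRA/BHQ-2 forked duplex and 2 mM ATP (final). Unwinding read as TAMRA fluorescence increase, two reads 2 h apart.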

[16] = Quantitative high throughput screen for delayed death inhibitors of the malarial parasite plastid, 96 hour incubation (AID 488745); also: potency is read from the fitted curve at half-maximal effect; nearly all actives have a fitted effect of over 70% in size
Summary of the method: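 Infected erythrocytes were added to compound in Albumax-supplemented RPMI 1640 at 0.1% parasitemia and 2% hematocrit (final), incubated 96 h at 37 C under 5% CO2, then luciferase reagent was added and luminescence measured.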

[17] = Quantitative high throughput screen for delayed death inhibitors of the malarial parasite plastid, 48 hour incubation (AID 488752); also: potency is read from the fitted curve at half-maximal effect; nearly all actives have a fitted effect of over 65% in size
Summary of the method: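 Readout is firefly luciferase luminescence from a reporter integrated into the parasite genome, with lower signal taken as inhibited growth. Infected red cells (0.1% parasitemia, 2% hematocrit final) are cultured with compound for one 48 h cycle at 37 C.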

[18] = target: M-phase phosphoprotein 8 (Homo sapiens) (UniProt Q99549); assay: qHTS Validation Assay for Inhibitors for MPP8 Chromodomain Interactions with Methylated Histone Tails (AID 488949);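 also: AlphaScreen signal from MPP8 chromodomain bound to biotinylated H3K9me3 peptide; top concentration of the series differs between compounds; nearly all actives have a fitted effect of over 55% in size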
Summary of the method: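 MPP8 (50 nM) was preincubated with biotinylated H3(1-18)K9me3 peptide (50 nM) in PBS pH 7.4, 0.01% Tween-20 for 30 min at room temperature, then with compounds for 30 min; binding was detected by AlphaScreen.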

[19] = target: Transient receptor potential cation channel subfamily V member 1 (Homo sapiens) (UniProt Q8NER1); assay: HTS Assay for Compounds that Act as Enhancers of the Vanilloid Receptor 1 (AID 488979)
Summary of the method: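 TRPV1 cells loaded with Fluo-8 calcium dye; compound added and Ca2+ signal (ex 480/em 520 nm) followed 3 min, then capsaicin at EC20 added and read 2 more min to detect enhancement.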

[20] = target: Thyrotropin-releasing hormone receptor (Homo sapiens) (UniProt P34981); assay: qHTS for Small Molecule Agonists and Allosteric Enhancers of Human TRH Receptor: Validation Screen for Agonists (AID 493127;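 active = calcium activation more than 3 SD above the typical response in the agonist read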;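 also: intracellular calcium rise by fluo-8 fluorescence before TRH EC20 addition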); conditions: TRH receptor agonist cell assay; at 2 µM; stronger effect = higher value
Summary of the method: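 Cells 2000/well, 10% FCS, 18 h 33.5C/5% CO2 → fluo-8 Ca dye, RT 30 min–1.5 h → FDSS baseline 10 × 1 s → compound added → 230 cycles (1 s/cycle) agonist mode. TRH controls.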

[21] = target: Galactokinase (Homo sapiens) (UniProt P51570); assay: qHTS Validation Assay for Inhibitors of Human Galactokinase (GALK) (AID 493189)
Summary of the method: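 GALK (5 nM) with 35 uM ATP and 100 uM galactose in HEPES pH8.0, MgCl2, NaCl, DTT, BSA; 1 h at room temperature. Residual ATP read by Kinase-Glo Plus luminescence after 10 min.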

[22] = target: Voltage-gated inwardly rectifying potassium channel KCNH2 (Homo sapiens) (UniProt Q12809); assay: qHTS Assay for Small Molecule Inhibitors of the Human hERG Channel Activity (AID 588834);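 also: top concentration of the series differs between compounds; lower thallium flux fluorescence means stronger hERG block; nearly all actives have a fitted effect of over 50% in size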
Summary of the method: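 U2OS cells transduced with hERG via BacMam (MOI ~100), plated 2000/well, loaded with FluxOR thallium dye, compound ~10 min, then stimulation buffer; fluorescence decrease read kinetically; AC50 from Hill fits.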

[23] = target: Catechol O-methyltransferase (Homo sapiens) (UniProt P21964); assay: Confirmatory Screen for Target Class Profiling of Small Molecule Inhibitors of Methyltransferases (AID 1745852); conditions: MTase-Glo luminescence, SAH detection, recombinant enzyme; measured here: COMT max response; stronger effect = lower value
[24] = target: Guanidinoacetate N-methyltransferase (Homo sapiens) (UniProt Q14353); assay: as above; conditions: activity change, negative = inhibition: at 57.3 µM (top of the series) unless noted
[25] = target: Nicotinamide N-methyltransferase (Homo sapiens) (UniProt P40261); assay: as above; conditions: MTase-Glo luminescence, SAH detection, recombinant enzyme; measured here: NNMT max response; stronger effect = lower value
[26] = target: Phenylethanolamine N-methyltransferase (Homo sapiens) (UniProt P11086); assay: as above; conditions: MTase-Glo luminescence, SAH detection, recombinant enzyme; measured here: PNMT max response; stronger effect = lower value

Chain of Rap guanine nucleotide exchange factor 4 (Homo sapiens) (Q8WZA2 whole entry, looked up): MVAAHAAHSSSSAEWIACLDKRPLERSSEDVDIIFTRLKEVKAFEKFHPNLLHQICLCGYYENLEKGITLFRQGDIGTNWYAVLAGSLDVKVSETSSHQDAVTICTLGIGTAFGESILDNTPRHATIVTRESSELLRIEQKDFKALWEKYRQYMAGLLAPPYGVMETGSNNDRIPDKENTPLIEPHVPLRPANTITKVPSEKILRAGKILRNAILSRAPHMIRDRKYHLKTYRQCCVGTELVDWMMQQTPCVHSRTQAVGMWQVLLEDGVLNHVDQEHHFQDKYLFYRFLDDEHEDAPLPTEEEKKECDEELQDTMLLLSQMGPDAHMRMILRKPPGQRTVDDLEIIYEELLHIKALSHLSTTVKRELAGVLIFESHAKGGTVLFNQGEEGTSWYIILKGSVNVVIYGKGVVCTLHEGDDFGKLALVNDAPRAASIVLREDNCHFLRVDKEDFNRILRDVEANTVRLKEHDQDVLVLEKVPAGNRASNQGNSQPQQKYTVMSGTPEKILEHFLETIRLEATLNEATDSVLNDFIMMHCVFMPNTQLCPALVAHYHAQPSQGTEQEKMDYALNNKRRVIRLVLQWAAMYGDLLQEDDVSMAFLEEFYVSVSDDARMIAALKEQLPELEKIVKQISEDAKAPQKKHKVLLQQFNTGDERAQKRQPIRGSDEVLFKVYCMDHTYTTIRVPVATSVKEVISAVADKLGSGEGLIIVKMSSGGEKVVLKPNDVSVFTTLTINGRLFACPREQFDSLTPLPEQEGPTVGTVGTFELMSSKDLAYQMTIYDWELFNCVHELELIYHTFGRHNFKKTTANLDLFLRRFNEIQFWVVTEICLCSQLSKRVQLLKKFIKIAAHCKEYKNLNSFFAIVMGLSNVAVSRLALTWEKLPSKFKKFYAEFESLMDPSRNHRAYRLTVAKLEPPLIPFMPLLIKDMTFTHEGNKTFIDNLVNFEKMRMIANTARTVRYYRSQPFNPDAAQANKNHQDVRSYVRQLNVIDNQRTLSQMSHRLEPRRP
Chain of Rap guanine nucleotide exchange factor 3 (Homo sapiens) (O95398 whole entry, looked up): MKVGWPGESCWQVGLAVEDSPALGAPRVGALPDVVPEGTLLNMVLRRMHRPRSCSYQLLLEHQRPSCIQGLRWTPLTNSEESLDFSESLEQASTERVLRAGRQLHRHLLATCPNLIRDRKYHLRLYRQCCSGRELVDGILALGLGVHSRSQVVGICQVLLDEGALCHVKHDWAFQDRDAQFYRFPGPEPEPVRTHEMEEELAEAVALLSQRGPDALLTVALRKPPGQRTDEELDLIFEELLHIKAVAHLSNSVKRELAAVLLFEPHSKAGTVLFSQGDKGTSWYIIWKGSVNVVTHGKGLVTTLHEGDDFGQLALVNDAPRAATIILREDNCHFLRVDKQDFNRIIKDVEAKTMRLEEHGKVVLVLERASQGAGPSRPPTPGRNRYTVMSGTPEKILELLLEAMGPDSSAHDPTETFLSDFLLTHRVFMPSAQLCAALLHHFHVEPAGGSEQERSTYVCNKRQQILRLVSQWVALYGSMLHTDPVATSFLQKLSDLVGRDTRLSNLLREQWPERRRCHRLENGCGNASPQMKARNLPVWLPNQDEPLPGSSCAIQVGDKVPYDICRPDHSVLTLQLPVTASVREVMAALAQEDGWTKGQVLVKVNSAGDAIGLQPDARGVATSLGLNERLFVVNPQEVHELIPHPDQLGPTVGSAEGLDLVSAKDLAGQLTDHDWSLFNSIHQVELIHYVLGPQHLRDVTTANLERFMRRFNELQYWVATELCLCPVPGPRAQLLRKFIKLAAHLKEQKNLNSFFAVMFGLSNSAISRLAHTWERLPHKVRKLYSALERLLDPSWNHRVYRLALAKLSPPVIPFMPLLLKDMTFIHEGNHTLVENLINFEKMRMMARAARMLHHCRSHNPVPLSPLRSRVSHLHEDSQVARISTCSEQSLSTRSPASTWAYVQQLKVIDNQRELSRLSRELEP
Chain of M-phase phosphoprotein 8 (Homo sapiens) (Q99549 whole entry, looked up): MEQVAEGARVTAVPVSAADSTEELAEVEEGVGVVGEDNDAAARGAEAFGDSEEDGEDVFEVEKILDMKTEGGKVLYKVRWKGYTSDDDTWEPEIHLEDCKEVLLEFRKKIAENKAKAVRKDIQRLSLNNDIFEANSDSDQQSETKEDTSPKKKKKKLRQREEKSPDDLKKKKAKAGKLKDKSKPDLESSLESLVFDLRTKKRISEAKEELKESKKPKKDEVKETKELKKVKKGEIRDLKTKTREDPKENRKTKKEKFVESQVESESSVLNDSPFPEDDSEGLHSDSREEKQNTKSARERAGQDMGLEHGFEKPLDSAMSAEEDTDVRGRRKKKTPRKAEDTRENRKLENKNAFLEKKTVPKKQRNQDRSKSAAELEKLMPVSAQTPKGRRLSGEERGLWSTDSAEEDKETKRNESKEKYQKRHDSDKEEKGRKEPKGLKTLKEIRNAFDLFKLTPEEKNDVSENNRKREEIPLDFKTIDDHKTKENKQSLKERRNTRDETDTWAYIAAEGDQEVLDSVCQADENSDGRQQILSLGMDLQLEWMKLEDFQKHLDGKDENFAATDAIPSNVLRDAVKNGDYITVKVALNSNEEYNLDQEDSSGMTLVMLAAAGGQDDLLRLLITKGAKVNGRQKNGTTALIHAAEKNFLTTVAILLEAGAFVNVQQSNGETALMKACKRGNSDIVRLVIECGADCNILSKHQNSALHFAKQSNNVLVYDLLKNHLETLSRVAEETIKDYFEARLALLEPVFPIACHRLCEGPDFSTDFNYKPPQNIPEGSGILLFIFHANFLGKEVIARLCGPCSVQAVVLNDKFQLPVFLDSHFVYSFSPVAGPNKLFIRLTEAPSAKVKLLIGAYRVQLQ
Chain of Transient receptor potential cation channel subfamily V member 1 (Homo sapiens) (Q8NER1 whole entry, looked up): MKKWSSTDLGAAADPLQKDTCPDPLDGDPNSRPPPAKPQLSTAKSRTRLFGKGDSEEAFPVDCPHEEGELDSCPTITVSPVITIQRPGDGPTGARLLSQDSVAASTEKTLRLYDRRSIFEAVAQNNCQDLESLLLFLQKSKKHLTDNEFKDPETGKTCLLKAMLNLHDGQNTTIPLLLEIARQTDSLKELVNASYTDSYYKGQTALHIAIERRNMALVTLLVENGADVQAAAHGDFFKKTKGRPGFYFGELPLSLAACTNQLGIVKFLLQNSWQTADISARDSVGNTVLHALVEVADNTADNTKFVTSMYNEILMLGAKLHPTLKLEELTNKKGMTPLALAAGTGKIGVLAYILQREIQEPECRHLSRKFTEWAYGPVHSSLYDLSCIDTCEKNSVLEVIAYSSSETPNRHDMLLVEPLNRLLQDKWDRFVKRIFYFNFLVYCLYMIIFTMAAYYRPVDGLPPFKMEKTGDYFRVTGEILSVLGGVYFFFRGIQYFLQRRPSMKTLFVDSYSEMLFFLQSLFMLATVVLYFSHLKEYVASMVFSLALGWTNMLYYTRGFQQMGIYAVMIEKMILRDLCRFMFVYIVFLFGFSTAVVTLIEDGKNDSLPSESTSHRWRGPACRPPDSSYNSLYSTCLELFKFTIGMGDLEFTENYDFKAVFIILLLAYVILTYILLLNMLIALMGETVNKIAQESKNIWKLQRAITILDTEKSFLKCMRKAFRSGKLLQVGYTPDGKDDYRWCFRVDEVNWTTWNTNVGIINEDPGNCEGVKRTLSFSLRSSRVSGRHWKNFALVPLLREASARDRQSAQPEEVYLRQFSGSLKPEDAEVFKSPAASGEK
Chain of Thyrotropin-releasing hormone receptor (Homo sapiens) (P34981 whole entry, looked up): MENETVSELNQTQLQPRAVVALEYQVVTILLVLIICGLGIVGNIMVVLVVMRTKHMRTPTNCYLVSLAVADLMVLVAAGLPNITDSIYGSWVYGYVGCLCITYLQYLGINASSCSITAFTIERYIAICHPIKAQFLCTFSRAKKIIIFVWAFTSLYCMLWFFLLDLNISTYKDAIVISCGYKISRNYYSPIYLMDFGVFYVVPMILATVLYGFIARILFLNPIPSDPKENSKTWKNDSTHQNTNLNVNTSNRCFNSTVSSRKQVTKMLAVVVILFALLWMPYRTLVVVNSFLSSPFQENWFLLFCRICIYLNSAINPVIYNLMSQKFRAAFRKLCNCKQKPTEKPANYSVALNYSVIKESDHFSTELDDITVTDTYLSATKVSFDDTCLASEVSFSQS
Chain of Ferritin light chain (Equus caballus) (P02791 2-175 limits assumed): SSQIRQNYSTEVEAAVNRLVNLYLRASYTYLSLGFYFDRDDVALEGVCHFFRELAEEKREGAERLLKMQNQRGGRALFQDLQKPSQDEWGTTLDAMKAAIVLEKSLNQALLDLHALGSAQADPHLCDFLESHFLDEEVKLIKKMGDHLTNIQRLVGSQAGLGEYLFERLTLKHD
Chain of ATP-dependent DNA helicase Q1 (Homo sapiens) (P46063 whole entry, looked up): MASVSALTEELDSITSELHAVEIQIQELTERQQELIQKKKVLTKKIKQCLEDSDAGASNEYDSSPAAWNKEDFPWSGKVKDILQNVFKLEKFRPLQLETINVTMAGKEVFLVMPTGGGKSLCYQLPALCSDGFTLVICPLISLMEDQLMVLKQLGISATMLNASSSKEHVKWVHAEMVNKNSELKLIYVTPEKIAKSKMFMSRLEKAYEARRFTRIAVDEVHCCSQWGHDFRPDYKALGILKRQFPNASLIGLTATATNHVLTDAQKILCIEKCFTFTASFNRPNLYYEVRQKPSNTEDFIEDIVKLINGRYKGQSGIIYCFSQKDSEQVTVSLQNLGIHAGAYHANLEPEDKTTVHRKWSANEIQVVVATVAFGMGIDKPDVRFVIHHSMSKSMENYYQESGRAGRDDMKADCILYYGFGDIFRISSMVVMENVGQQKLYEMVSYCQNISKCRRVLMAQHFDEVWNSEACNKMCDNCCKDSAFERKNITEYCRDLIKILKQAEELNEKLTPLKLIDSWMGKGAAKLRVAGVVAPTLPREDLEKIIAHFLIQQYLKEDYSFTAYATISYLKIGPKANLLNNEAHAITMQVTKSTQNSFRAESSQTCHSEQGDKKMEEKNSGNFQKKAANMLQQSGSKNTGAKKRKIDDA

Compound: O=C(N/N=C/c1ccc(OC(=O)c2ccccc2Cl)cc1)c1cc(O)cc(O)c1
- Potency [1]: inactive
- Potency [2]: inactive

Compound: COc1ccc(-c2n[nH]c(C)c2-c2ccccc2OC)c(O)c1
- Potency [2]: inactive
- Potency [3]: inactive

Compound: C[C@H]1c2cccc(O)c2C(O)=C2C(=O)[C@]3(O)C(O)=C(C(N)=O)C(=O)C(N(C)C)[C@@H]3[C@@H](O)C21 (some centres undefined)
- outcome [4]: inactive
- Potency [5]: 4.47 µM (active)
- Potency [6]: 8.91 µM (active)
- Potency [7]: 1 µM (active)
- Potency [8]: 11.2 µM (active)
- Potency [9]: 5.01 µM (active)
- Potency [10]: 1 µM (active)
- Potency [11]: 6.31 µM (active)
- outcome [12]: inactive
- outcome [13]: inactive
- outcome [14]: inactive
- Potency [15]: inactive
- Potency [16]: 0.37 µM (active)
- Potency [17]: 6.57 µM (active)
- Potency [18]: inactive
- outcome [19]: inactive
- activation [20]: -0.125% (inactive)
- outcome [21]: inactive
- Potency [22]: inactive

Compound: COc1ccc(C(NCC(=O)NC(C)c2ccc(Cl)cc2)c2ccccc2)cc1 (centres undefined)
- Potency [3]: inactive

Compound: O=C(CC1Sc2ccccc2NC1=O)OCc1cc(=O)oc2cc(O)ccc12 (centres undefined)
- Potency [1]: inactive
- Potency [3]: inactive

Compound: Cc1c(CCC(=O)O)c(=O)oc2c(C)c3occ(-c4ccc(Br)cc4)c3cc12
- Potency [1]: inactive
- Potency [2]: inactive
- Potency [3]: inactive

Compound: Oc1ccccc1Cc1c(O)ccc2ccccc12
- Potency [2]: inactive

Compound: Cc1cc2ccccn2c1C(=O)c1ccccc1Br
- Potency [1]: inactive
- Potency [2]: inactive
- Potency [3]: 25.1 µM (active)

Compound: S=C(Nc1ccc2nsnc2c1)NC1CCCCC1
- Potency [1]: inactive
- Potency [2]: inactive

Compound: COc1cc(C2CC(=O)Oc3cc(C)c(Cl)c(C)c32)cc(OC)c1OC (centres undefined)
- activity change, negative = inhibition [2]: -10.7% [at 30.8 µM] (inactive)
- activation [3]: 28.3% [at 30.8 µM] (inactive)

Compound: O=c1cc(Cl)c(-c2ccccc2)nn1Cc1ccc(Cl)cc1
- Potency [2]: inactive

Compound: COc1cccc(CNc2cccc3cccnc23)c1O
- Potency [1]: inactive
- Potency [2]: inactive

Compound: CCOC(=O)c1sc(NC(=O)CN2C(=O)NC3(CC(C)CC(C)(C)C3)C2=O)cc1C (centres undefined)
- Potency [3]: 89.1 µM (active)

Compound: Oc1ccc(/C(Cc2ccccn2)=N\Nc2ccccc2)c(O)c1
- Potency [2]: inactive

Compound: COc1cc(C)nc(N2CCCC(C(=O)Nc3cc(Cl)ccc3OC)C2)n1 (centres undefined)
- Potency [2]: inactive

Compound: O=C(NCCC1CCCCN1S(=O)(=O)c1ccc(Cl)cc1)C(=O)NCc1ccco1 (centres undefined)
- Potency [3]: 89.1 µM (active)

Compound: O=C(COc1ccc(Cl)cc1Cl)NNC(=S)NCc1ccco1
- Potency [2]: inactive

Compound: CCN(CC)c1cc(CCC(=O)N2CCN(c3cccc(OC)c3)CC2)ccn1
- activity [23]: -2.67%
- activity change, negative = inhibition [24]: 5.52%
- activity [25]: 1.73%
- activity [26]: -3.99%
